Laboratory results reported in PubChem BioAssay (NCI).
This is part of a sample that, as a whole, favours compounds with a hit. Of some 83,000 tested, about 20% had one in any assay.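 Treatment: one concentration, 48 hours, 96-well format. Scoring: percent growth, with anything below 10 considered active.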 Values without a mark were called inactive. The source made the active and inactive calls.

Legend:
Experiment in all cases: NCI-60 one-dose screen, 48 h (100 = growth as untreated, 0 = no growth, -100 = all killed)
Conditions in all cases: 10 µM unless noted
HCT-15 colon = tested on: HCT-15 colon
HT29 colon = tested on: HT29 colon
SNB-75 CNS = tested on: SNB-75 CNS
SNB-19 CNS = tested on: SNB-19 CNS
U251 CNS = tested on: U251 CNS
PC-3 prostate = tested on: PC-3 prostate
SK-MEL-5 melanoma = tested on: SK-MEL-5 melanoma
UACC-62 melanoma = tested on: UACC-62 melanoma
LOX IMVI melanoma = tested on: LOX IMVI melanoma
SK-MEL-28 melanoma = tested on: SK-MEL-28 melanoma

Row | SMILES | growth (HCT-15 colon) | growth (HT29 colon) | growth (SNB-75 CNS) | growth (SNB-19 CNS) | growth (U251 CNS) | growth (PC-3 prostate) | growth (SK-MEL-5 melanoma) | growth (UACC-62 melanoma) | growth (LOX IMVI melanoma) | growth (SK-MEL-28 melanoma)
1 | O=c1cc(/C=N\Nc2nc(-c3ccc(Cl)cc3Cl)cs2)c2cc(Cl)ccc2o1 | 90.7% | 99.3% | 80.6% | 106% | 101% | 80.1% | 86.3% | 80.6% | 89.8% | 90.6%
2 | COc1ccc([C@H]2[C@@H](F)C(=O)N2c2cc(OC)c(OC)c(OC)c2)cc1F | 13.6% | 3.73% (active) | 50.9% | 34.1% | 11.9% | 23.1% | -31.5% (active) | 53.4% | 24% | 57.7%
3 | O=c1nc(-c2ccccc2)c2cc(-c3ccc(N4CCCC4)nc3)ccc2[nH]1 | 44% | 30.7% | 66.1% | 66.4% | 67.5% | 65.7% | 40.4% | 57.2% | 57.2% | 82.3%
4 | N#Cc1c(-c2ccc(F)cc2)nc(N/N=C/c2cccc(O)c2)nc1N1CCOCC1 | 69.5% | 79.8% | 73.9% | 96.1% | 73.5% | 72.7% | 90% | 87.7% | 85.2% | 99%
5 | COC(=O)c1nc(-c2ccccc2)oc1S(=O)(=O)n1nc(C)cc1N | 46.9% | 17.5% | 82.3% | 96.6% | 101% | 104% | 92.3% | 89.4% | 76.8% | 87.4%
6 | COc1cc(F)c(-c2nc3c(C)cccc3n2Cc2c(F)cccc2F)c(F)c1 | 81.9% | 70.1% | 71.5% | 91.6% | 83.6% | 64.2% | 85.6% | 64.5% | 87.8% | 98.7%
7 | CCOC(=O)c1c(C)nc2c(c1N)/C(=C/c1ccccn1)C(=O)N2Cc1ccccc1 | -58.9% (active) | -18.6% (active) | 68.6% | 0.719% (active) | -87.4% (active) | 2.04% (active) | 41.2% | 4.68% (active) | -88.4% (active) | -2.42% (active)
8 | CN(C)C(CNc1oc(-c2cccc3ccccc23)nc1C#N)c1ccco1 (stereo not given) | 79.8% | 72.1% | 71.5% | 101% | 80.4% | 89.5% | 91.7% | 91.3% | 95.8% | 96.3%
9 | C=C1C(=O)O[C@H]2[C@H]1CC/C(C=Nc1c(N)cc(F)cc1Br)=C\CC[C@@]1(C)O[C@@H]21 | 30.6% | 36.4% | 91.2% | 76.7% | 87.3% | 58.3% | 96.9% | 90.1% | 66.2% | 80%
10 | CCOC(=O)NCCc1nc2c([nH]1)c(=O)n(C)c(=O)n2C | 97.6% | 98.5% | 91% | 107% | 108% | 91% | 102% | 100% | 94.9% | 102%
11 | COc1ccc(/C=C(/C(=O)N2CCN(Cc3ccccc3)CC2)c2cc(OC)c(OC)c(OC)c2)cc1O | 59.7% | 95.4% | 49.2% | 64.8% | 66.1% | 34.8% | 33.3% | 45% | 60.2% | 76.5%
12 | CC(=O)Nc1ccc2c(c1)Cc1cc(F)ccc1-2 | 105% | 92.2% | 87.4% | 103% | 95.5% | 95.5% | 102% | 90.7% | 95.8% | 117%
13 | c1ccc2c3c([nH]c2c1)C(c1ccc(C2NCCc4c2[nH]c2ccccc42)cc1)NCC3 (stereo not given) | -65.8% (active) | -74.2% (active) | -11.4% (active) | 2.5% (active) | -92.6% (active) | 16.8% | -92.9% (active) | -69.9% (active) | -94.6% (active) | -52.8% (active)
14 | CCCCC(=O)Nc1c(C(=O)Nc2ccccc2)sc2nc3c(cc12)C(OC(=O)CCCC)CCC3 (stereo not given) | 81.3% | 79.4% | 89.3% | 97.2% | 79.8% | 90.7% | 84.5% | 87.6% | 85.1% | 110%
15 | CNCc1cccc2c1OCCOCCOCCN(CCN1CCOCC1)S(=O)(=O)c1ccc(cc1)-c1cnc(N)c(n1)C(=O)N2 | 74.8% | 24.5% | 16.7% | 76.3% | 53.8% | 50.1% | 76.6% | 73% | 28.4% | 76.3%
16 | CCCS(=O)(=O)Nc1ccc(F)c(C(=O)c2c[nH]c3ncc(-c4ccc(OCCCC5CCCCN5)nc4)cc23)c1F (stereo not given) | 102% | 2.79% (active) | 19.4% | 77.5% | 61.2% | 53% | 44.7% | -22% (active) | 32.8% | -1.65% (active)
17 | COc1ccc(-c2cc(C(=O)N3N=C(c4ccc(N)cc4)CC3c3ccc(OC)cc3)c3cc(OC)ccc3n2)cc1 (stereo not given) | 22.2% | 26.5% | 70.3% | 58.1% | 48.7% | 42.5% | 67.3% | 40.4% | 41.3% | 64.4%
18 | C=C(C)[C@@H]1CC[C@]2(C(=O)n3ccnc3)CC[C@]3(C)[C@H](CC[C@@H]4[C@@]5(C)CCCNC(C)(C)[C@@H]5CC[C@]43C)[C@@H]12 | 3.01% (active) | 1.76% (active) | 81.1% | 52.6% | -45.5% (active) | 12.9% | -97.9% (active) | 31.9% | -92% (active) | -51.5% (active)
19 | CCOC(=O)c1c(C(F)(F)F)n([O-])c2ccc(Cl)cc2[n+]1=O | -60.2% (active) | -43.2% (active) | -52.2% (active) | 32.4% | -87.7% (active) | -85.7% (active) | -93.2% (active) | -18.1% (active) | -86.8% (active) | -32.8% (active)
20 | CCOC(=O)/C=C1\SC(=Nc2ccc(C#N)cc2)N(CCN2C(=O)/C(=C/C(=O)OCC)SC2=Nc2ccc(C#N)cc2)C1=O | 2.58% (active) | 15.7% | 53.6% | 28.2% | -7.96% (active) | 39.6% | 58.8% | 33.6% | 0.0355% (active) | 97%
21 | CN(CCC#N)C(=O)Nc1ccccc1 | 104% | 94.6% | 99.2% | 109% | 102% | 99.5% | 110% | 101% | 96.2% | 112%
22 | COC(=O)c1oc2c(C(=O)/C=C/c3ccc(OC)cc3)c(OCCCN3CCCCC3)ccc2c1C | 3.33% (active) | 3.92% (active) | 33.6% | 38.4% | 12% | -2.46% (active) | -60.9% (active) | 40.1% | -26.1% (active) | -51.4% (active)
23 | COc1ccc2nc3nc4ccc[nH]c4cc3c2c1 | 82.9% | 97.7% | 82.5% | 105% | 94.8% | 93.2% | 88.6% | 105% | 95.1% | 110%
24 | COc1ccc(-c2nc(C#N)c(NCC(c3ccc(Cl)cc3)N3CCCCC3)o2)cc1 (stereo not given) | 69.4% | 85.6% | 91% | 113% | 96% | 75.3% | 93.2% | 90.4% | 93.8% | 94.3%
25 | COC(=O)c1ccc2c(c1)NC(=O)[C@@H]1CCCN21 | 96.6% | 98.5% | 83.1% | 94.2% | 102% | 100% | 96.8% | 94.6% | 88.5% | 106%
26 | C=C(C)[C@@H]1CC[C@]2(C(=O)O)CC[C@]3(C)[C@H](CC[C@@H]4[C@@]5(C)C[C@@H](CC#Cc6ccccc6)C(=O)C(C)(C)[C@@H]5CC[C@]43C)[C@@H]12 | 18.8% | 23.9% | 65.1% | 46.3% | 27.8% | 35.3% | 32% | 42.4% | 45.1% | 45.1%
